# Source: the supplement of paper PMC10981050
# “And” between values parts separate entries of the source, which are not always exact repeats. Equal entries are not always repeated.
# How the values were obtained:
# Assay in all cases: cell viability relative to vehicle control; higher = less cytotoxic
# Details in all cases: 10 µM
# [1] = test system: K562
# Summary of the method: (§1)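 After removal of identity-inconsistent compounds, the Selleck bioactive, kinase and epigenetic probe libraries were screened on CRISPR-edited mutant clones and isogenic wild-type clones of four leukaemia lines. Plates were 384-well, each well holding 2000 cells in 50 µL medium and receiving a single 10 µM acoustically dispensed dose. CellTiter-Glo luminescence was read 48 h later, after the supernatant was taken off. Genedata Screener was used to express viability as percent of the on-plate vehicle control.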
# [2] = test system: MARIMO
# Summary of the method: as §1
# [3] = test system: MOLM14
# Summary of the method: as §1
# [4] = test system: OCI-AML2
# Summary of the method: as §1
SMILES,cell viability ([1]; SRSF2 genotype: SRSF2 P95H/wt),cell viability ([1]; SRSF2 genotype: SRSF2 wt/wt),cell viability ([2]; SRSF2 genotype: SRSF2 P95H/wt),cell viability ([2]; SRSF2 genotype: SRSF2 wt/wt),cell viability ([3]; SRSF2 genotype: SRSF2 P95H/wt),cell viability ([3]; SRSF2 genotype: SRSF2 wt/wt),cell viability ([4]; SRSF2 genotype: P95H/wt),cell viability ([4]; SRSF2 genotype: wt/wt)
CN1CCN(Cc2ccc(NC(=O)Nc3ccc(Oc4ccnc(N)n4)cc3)cc2C(F)(F)F)CC1,31.7% and 37.7%,22.2%,6.8%,2.68%,1.79%,0.67%,1.64%,10.3%
CC(C)(CO)n1cc(C(=O)c2cncc(NC(=O)Cc3ccc(Cl)cn3)c2)c2cnc(N)nc21,104%,111%,115%,109%,64.3%,76.5%,107%,93.4%
Nc1cccc(S(=O)(=O)N2CCCN(S(=O)(=O)c3ccc4c(c3)OCCO4)CC2)c1,90.8% and 101%,101%,96.3%,98.8%,90.5%,97.7%,101%,97.5%
CC(C)=CCCC(C)(O)C1CCC2(C)C1C(O)CC1C3(C)CCC(O)C(C)(C)C3CCC12C [(20S)-Protopanaxadiol],98% and 105%,107%,96.7%,109%,102%,102%,115%,93.5%
CNc1nc(Nc2cn(C(C)(C)C#N)nc2C)ncc1C(F)(F)F,101% and 102%,103%,101%,108%,98.8%,101%,102%,105%
C[C@]12CCC(=O)C=C1[C@@H]1C[C@@H]1[C@H]1[C@@H]3[C@@H]4C[C@@H]4[C@@]4(CCC(=O)O4)[C@@]3(C)CC[C@@H]12 [Drospirenone],83.3% and 90.5%,83.3%,82%,91.8%,83.8%,89.2%,101%,92.7%
O=c1nc(N2CCOCC2)oc2c(-c3cccc4c3sc3ccccc34)cccc12,92.3% and 93.3%,90.1%,93.2%,102%,82.6%,81.6%,75.1%,80.3%
O=C(Oc1coc(CSc2ncccn2)cc1=O)c1ccc([N+](=O)[O-])cc1,88.1% and 95.5%,100%,98.3%,98.7%,96.5%,97.4%,97.9%,81.8%
CC1=CCC(C(C)(C)O)CC1 (configuration not stated),102% and 104%,103%,101%,105%,96.1%,103%,103%,103%
